Measurements taken from PubChem BioAssay AID1546 (The Scripps Research Institute Molecular Screening Center, 2009).
The list shows a part of the results. Values without a mark were called inactive. Rule as the data show it: active = activation above about 45%; inactive = the rest.

Molecular target: Neuropeptide Y receptor type 1 (Homo sapiens) (UniProt P25929)
Test: human Y1 receptor positive modulation or activation – cell-based, confirmation (AID 1546);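 also: cells challenged with NPY at its EC10 plus isoproterenol stimulus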
Settings: cell-based NPY-Y1 potentiator/agonist assay; at 3.6 µM; stronger effect = higher value

Neuropeptide Y receptor type 1 (Homo sapiens), sequence (P25929 whole entry, looked up): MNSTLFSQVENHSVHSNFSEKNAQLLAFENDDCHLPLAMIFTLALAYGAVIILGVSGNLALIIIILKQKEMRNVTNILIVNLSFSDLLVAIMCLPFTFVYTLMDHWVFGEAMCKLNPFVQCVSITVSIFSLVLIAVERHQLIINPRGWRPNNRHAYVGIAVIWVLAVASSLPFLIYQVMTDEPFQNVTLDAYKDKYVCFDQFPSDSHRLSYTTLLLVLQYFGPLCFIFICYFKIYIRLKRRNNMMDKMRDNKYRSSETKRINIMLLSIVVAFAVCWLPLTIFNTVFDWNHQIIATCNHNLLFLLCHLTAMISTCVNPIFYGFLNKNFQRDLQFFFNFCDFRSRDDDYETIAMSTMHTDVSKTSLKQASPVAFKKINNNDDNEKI

| SMILES | activation |
| --- | --- |
| CSC1=NP(=S)(SC)N(C)c2nc3n(c21)CCC3 (configuration not stated) | 13.8% |
| Cc1nn(Cc2ccccc2Cl)c(Cl)c1C(=O)OC(C(=O)NC(N)=O)C(C)C (configuration not stated) | 43.3% |
